# ELG1 repair inh: blocks ELG1-dependent DNA repair in HEK293T cells; HEK293T ELG1-luciferase reporter, luminescence, 16 h; DNA damage induced by 5-fluorouridine; Potency, µM (top dose mostly 46.1 µM), most hits filed as inhibitors; hit rate 2.3% among 330,000; note: nearly all actives have a fitted effect of over 55% in size
#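 5-Fluorouridine DNA damage + compound/DMSO, 2,000 cells/well, 16 h, 37 °C/5% CO2. ONE-Glo, 30 min RT, luminescence. Readout = decrease in reporter signal.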
# SMN2 splice up: SMN2 splice variant enhancement. Potency, µM (doses to about 46.1 µM), hits mostly activators. HEK293 SMN2-luciferase splicing reporter, luminescence, 30-36 h. hit rate 2.8% among 210,000; note: nearly all actives have a fitted effect of over 55% in size
#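 qHTS luciferase splicing reporter: luminescence rises when SMN2 exon 7 is included in transfected HEK293 cells. Compound exposure lasted 30-36 h at 37C, with 4.5 mM final sodium butyrate as control, followed by a ONE-Glo read.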
# Rab9 prom act: activators of Rab9 promoter; Huh7 Rab9 promoter-luciferase reporter, luminescence, 24 h; Potency, µM (titrated, usually from 9.22 µM), hits mostly activators; hit rate 2.8% among 320,000; AID 485297; note: nearly all actives have a fitted effect of over 60% in size
#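 Huh7 reporter line, Rab9 promoter upstream of luciferase. Compound exposure 24 h at 37 °C in reduced-serum medium with 10% FBS. Read-out: luminescence.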
# NPC1 promoter act: activates the NPC1 promoter. Huh7 NPC1 promoter luciferase reporter, 24 h. Potency, µM (titrated, usually from 9.22 µM), most hits filed as activators. hit rate 2.4% among 320,000. AID 485313; note: nearly all actives have a fitted effect of over 60% in size
#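 Quantitative HTS used a cell-based reporter: Huh7 cells stably bearing the NPC1 promoter upstream of luciferase were treated with compounds for 24 h, and promoter activation was read as luminescence.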
# FLuc modulator: inhibits or activates purified firefly luciferase, miR-21 counter-screen | P08659 | purified FLuc, Km substrates, luminescence inhibition | Potency, µM (series often up to 57.5 µM), most hits filed as inhibitors | hit rate 6.9% among 360,000; note: nearly all actives have a fitted effect of over 55% in size
# Target sequence (P08659 whole entry, looked up): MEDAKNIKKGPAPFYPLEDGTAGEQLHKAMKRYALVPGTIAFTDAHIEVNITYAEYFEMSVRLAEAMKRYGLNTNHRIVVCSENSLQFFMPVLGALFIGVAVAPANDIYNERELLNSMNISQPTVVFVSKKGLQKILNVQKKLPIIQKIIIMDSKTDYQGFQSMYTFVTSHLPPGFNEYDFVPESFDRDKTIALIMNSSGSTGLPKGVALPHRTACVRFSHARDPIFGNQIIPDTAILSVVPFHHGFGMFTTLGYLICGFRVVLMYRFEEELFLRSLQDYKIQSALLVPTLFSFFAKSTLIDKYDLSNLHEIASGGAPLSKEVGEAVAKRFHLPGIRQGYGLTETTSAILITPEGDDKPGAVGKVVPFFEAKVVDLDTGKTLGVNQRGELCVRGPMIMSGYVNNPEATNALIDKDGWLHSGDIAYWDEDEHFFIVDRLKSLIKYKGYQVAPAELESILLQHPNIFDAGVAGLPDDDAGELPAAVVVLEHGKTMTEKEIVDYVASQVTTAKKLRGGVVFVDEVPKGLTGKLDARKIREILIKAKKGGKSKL
#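 Purified P. pyralis luciferase, 10 nM final, with Km-level 10 uM D-luciferin and 10 uM ATP in 50 mM Tris acetate pH 7.5, 10 mM Mg acetate, 0.01% Tween-20, 0.05% BSA; 6-point qHTS titration about 60 µM downward; luminescence read.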
# ELG1 genotox: induces genotoxicity in HEK293T cells with luciferase-tagged ELG1; HEK293T ELG1-luciferase reporter, luminescence, 16 h; Potency, µM (top dose mostly 46 µM), actives largely listed as activators; hit rate 1.3% among 330,000; AID 504466; note: nearly all actives have a fitted effect of over 60% in size
#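 Genotoxic stress is detected as increased luminescence from luciferase-tagged ELG1 in HEK293T cells, measured with ONE-Glo after a 16 hr treatment at 37 °C.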
# Hits are given with their value; - = inactive; ? = inconclusive; . = not tested or not shown; [ ] = remark or other dose. Most compounds without a hit are left out; they make up all but 9.2% or so of the library. Calls come from the whole dose curve; as a rule, active = well fitted curve in the direction sought with a large enough effect; inconclusive = small, poorly fitted or top-dose-only effect, or another doubt; inactive = no such curve, though single readings can be large; an effect the other way counts as inactive or inconclusive.
SMILES,ELG1 repair inh,SMN2 splice up,Rab9 prom act,NPC1 promoter act,FLuc modulator,ELG1 genotox
O=C(Nc1ccc(O)c2c(=O)cc(-c3cccc(Cl)c3)oc12)c1ccccc1Cl,-,.,-,-,-,?
COc1cc(-c2ccccc2)nc2ccccc12,-,-,-,-,-,-
COc1ccccc1C1CC(c2c(-c3ccccc3)c3cc(Cl)ccc3[nH]c2=O)=NN1S(C)(=O)=O (stereo not given),?,-,-,-,-,-
COc1ccc(NC(=O)c2nnn(Cc3ccccc3C)c2N)c(OC)c1,.,-,.,.,-,.
Cc1onc2c(=O)n(-c3ccccc3)nc(-c3ccccc3)c12,-,.,-,-,-,-
CCCCNC(=O)C(c1ccc(OCC(=O)OC)c(C(=O)OC)c1)N(CCOC)C(=O)CCCCCN1C(=O)NC(c2ccc(-c3ccccc3)cc2)C(C(=O)OCc2ccccc2)=C1C (stereo not given),?,-,-,-,-,-
O=C(Cn1cnc2cc([N+](=O)[O-])ccc2c1=O)Nc1ccc(N2CCOCC2)cc1,-,.,-,-,-,-
COc1cccc(NC(=O)Nc2cccc(C)n2)c1,?,.,?,2.2µM,5.4µM,-
CCOc1ccc(Nc2cc(C)nc(N3CCOCC3)n2)cc1,-,-,-,-,-,-
COc1cccc(C2c3c(-c4ccccc4)n[nH]c3C(=O)N2c2ccc(C(=O)O)cc2)c1 (stereo not given),-,-,-,-,-,-
COc1ccc(C(=O)COC(=O)c2ccccn2)cc1OC,?,.,-,-,-,-
COc1ccc(C2(C)NC(=O)N(CC(=O)Nc3ccc(-c4nc5ccc(C)cc5s4)cc3)C2=O)cc1 (stereo not given),?,7.1µM,2.2µM,4µM,3.4µM,?
COc1ccc(C(=O)NC(=S)N2CCOCC2)cc1OC,-,.,-,-,-,-
Cc1ccc(-c2cc(-c3n[nH]c(=S)o3)c3ccccc3n2)cc1,-,-,-,-,19µM,-
Cc1ccc(C(=O)Nc2nc(-c3ccccn3)cs2)o1,?,.,-,-,19µM,-
O=[N+]([O-])c1ccc(N2CCN(S(=O)(=O)c3ccccc3)CC2)cc1NCCN1CCOCC1,26µM,-,-,-,-,-
Cc1ccc(S(=O)(=O)CC(=O)N2CCN(c3ccc(F)cc3)CC2)cc1,-,.,-,-,-,-
CC(=O)c1sc(NC(=O)c2ccc(C)c(C)c2)nc1C,?,8.91µM,1.78µM,1.58µM,2.39µM,-
COc1ccc(NC(=O)c2cccc(N3C(=O)C4C5C=CC(C6CC56)C4C3=O)c2)cc1 (stereo not given),23µM,.,-,-,-,-
O=C(NCc1cccs1)c1ccc(Cn2c(SCc3ccc(F)cc3)nc3cccnc32)cc1,.,.,.,.,5.4µM,.
CC(C)C/C=C1\CCc2c([nH]c3ccccc23)C1=O,?,.,2.82µM,-,?,?
Cc1ccc(C)c(CN2CCCN(CC(=O)Nc3ccc(C)c(C)c3)S2(=O)=O)c1,.,.,.,.,-,.
COc1cccc(-c2cn3nc(C)c(C)nc3n2)c1,?,13µM,2.8µM,2µM,11µM,?
BrC(/C=C\c1ccccc1)=N/Nc1nc(N2CCOCC2)nc(N2CCOCC2)n1,12µM,-,-,-,-,-
O=C(Nc1ccc(Cl)cc1)c1cncs1,-,.,-[1.84 µM],-,-,-
CCc1ccccc1Nc1nc(-c2cccnc2)cs1,?,.,?,-,?,-
O=c1c2ccccc2nnn1COc1cccc2ccccc12,?,-,4µM,?,17µM,-
Oc1ccc(-c2csc(-c3cccnc3)n2)cc1O,?,.,-,-,17µM,?
c1ccc2c(Cn3nnc4ccccc43)cccc2c1,-,-,-,-,-,-
O=C(O)COc1ccc(NC(=O)c2ccc3c(c2)C(=O)N(Cc2ccccc2)C3=O)cc1,-,.,-,-,16.9µM,-

# Source: PubChem BioAssay
